Laboratory results from PubChem BioAssay AID588342 (National Center for Advancing Translational Sciences (NCATS), 2011).
Out of some 360,000 compounds screened, about 25,000 (6.9%) were called active. Where a call stands in place of a potency, no number is given. Not shown: some 9% with an inconclusive outcome. This is one part of a sample in which actives are shown more often than they occur. The call rests on the fitted dose curve; in most records, active means well fitted inhibition curve with a large enough effect; inconclusive means small, poorly fitted or top-dose-only effect; inactive means flat fitted curve, though single readings scatter.

These molecules were tested against Luciferin 4-monooxygenase (Photinus pyralis) (UniProt P08659) (assay: qHTS profiling assay for firefly luciferase inhibitor/activator using purifed enzyme and Km concentrations of substrates (counterscreen for miR-21 project)). Settings: purified FLuc, luminescence inhibition; series mostly up to 57.5 µM.
Source text: MLPCN Grant: 1 R21 NS059478-01 (miR-21 grant) Assay Provider: NCGC NCGC Assay Overview: Firefly (Photinus pyralis) luciferase is one of the most commonly used transcriptional reporters for a number of reasons. It is considered one of the more dynamically responsive reporters -that is, responsive to changes in reporter transcription - as it requires no post-translational modifications and is enzymatically active directly after protein synthesis (Wood, 1998). Additionally, the half-life of the luciferase protein is short relative to other reporter-gene products (Wood, 1995). Whereas reporters with long half-lives potentially allow for increased signal due to accumulation of reporter-gene product, once accumulated in the cell, dynamic changes in reporter-gene expression may be difficult to detect(Fan and Wood, 2007; Almond et al., 2004). It has been shown that wild-type P. pyralis luciferase has a half-life of approximately […] hours in mammalian cells (Thompson et al., 1991). Firefly luciferase reporter-gene assays are also generally considered one of the most sensitive assay types (Wood, 1995; Wood, 1998). Although light produced in a bioluminescence reaction is of lower intensity than that produced during fluorescence emission, this is offset by little to no background light inherent to luminescent assays. Thus the luciferase reporter can be expressed at much lower levels than fluorescent proteins while still providing robust signal. # However, it was initially observed, in 1991, by Thompson et al., that compounds that resemble the substrates of firefly luciferase (FLuc) can act as competitive inhibitors of the enzyme, and that these compounds, upon interaction with luciferase in the cell, can actually stabilize the protein and increase its half-life. Accumulated intracellular FLuc protein can be measured as an increase in luminescence signal, upon addition of detection reagents (which contain high concentrations of FLuc substrates) commonly used in high-throughput screening. In cell-based reporter gene assays that use FLuc as the reporter gene to quantitate the potential influence of a given compound against the target biology, this apparent increase in luminescence can mistakenly be interpreted as identification of a compound that is active against the target of interest. This is the case for the miR-21 FLuc reporter gene assay used to identify inhibitors of the miR-21 pathway (PubChem AID 2289) - compounds of interest will inhibit miR-21 biogenesis/expression or activity, and are identified by causing an increase in luminescence, due to increased FLuc translation. However, FLuc inhibitory compounds that stabilize the FLuc protein will give an identical read-out, making it difficult to distinguish compounds that are active against the target from those active against FLuc. Previous profiling work to determine the prevalence of compounds that affect FLuc enzymatic activity (PubChem AID 411) identified that ~3% of the MLSMR library (then at ~72K) inhibited FLuc. […] Since the MLSMR had grown to ~350K compounds, and since it was expected that a significant percentage of compounds found active in the miR-21 FLuc assay would be FLuc inhibitors, the library was screened for activity against FLuc using a biochemical assay of purified FLuc and KM concentrations of FLuc substrates (D-luciferin and ATP).
NCGC Assay Protocol Summary: Reagents: 50mM Tris acetate, pH 7.5; 10mM Mg acetate; 10uM D-luciferin (Sigma #L9504); 10uM ATP; 0.01% Tween-20; 0.05% BSA; 10nM P. pyralis luciferase (Sigma #L9506) Control compounds used were two known firefly luciferase inhibitors (compounds (2) and (5) in Auld et al., 2010), and DMSO. […]
Further: nearly all actives have a fitted effect of over 55% in size.

Luciferin 4-monooxygenase (Photinus pyralis), sequence (P08659 whole entry, looked up): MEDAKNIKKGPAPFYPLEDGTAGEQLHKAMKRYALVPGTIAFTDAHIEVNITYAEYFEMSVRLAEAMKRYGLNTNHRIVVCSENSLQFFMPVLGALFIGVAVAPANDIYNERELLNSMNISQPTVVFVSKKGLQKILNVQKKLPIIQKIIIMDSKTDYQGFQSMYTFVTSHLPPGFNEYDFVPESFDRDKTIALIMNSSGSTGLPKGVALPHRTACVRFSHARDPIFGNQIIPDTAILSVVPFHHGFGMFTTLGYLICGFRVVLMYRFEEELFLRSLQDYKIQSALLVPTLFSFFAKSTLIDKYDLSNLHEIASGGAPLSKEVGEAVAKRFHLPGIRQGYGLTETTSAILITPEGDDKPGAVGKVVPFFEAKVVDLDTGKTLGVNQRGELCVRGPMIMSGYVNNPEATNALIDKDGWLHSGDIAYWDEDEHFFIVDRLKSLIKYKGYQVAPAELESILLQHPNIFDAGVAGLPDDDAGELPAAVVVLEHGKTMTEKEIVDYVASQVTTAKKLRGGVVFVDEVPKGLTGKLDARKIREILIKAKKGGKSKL

Compound	Potency	activity change, negative = inhibition
CN(C)C(=O)Oc1ccc(OCc2cccc[n+]2C)cc1	inactive	–
Cc1cccc(N2C(=O)NC(=O)/C(=C\c3cnn(-c4ccccc4)c3)C2=O)c1	15.1 µM (active)	–
Cn1c(O)c(C=NCCCC(=O)O)c(=O)n(C)c1=O	inactive	–
CSC1=NP(=S)(SC)N(C)c2nc3n(c21)CCC3 (stereo not given)	inactive	–
O=C(CCC(=O)N1C[C@H]2C[C@@H](C1)c1cccc(=O)n1C2)NCc1ccccc1C(F)(F)F	inactive	–
CC(=O)Oc1ccccc1C(=O)Nc1ncc([N+](=O)[O-])s1	6.75 µM (active)	–
Cc1ccnc(-n2c(C)cc(/C=C3\C(=O)NC(=S)N(C)C3=O)c2C)c1	7.57 µM (active)	–
COc1ccc(Br)cc1CNCCc1cccc(Cl)c1	inactive	–
Cc1ccc(NN=C2C(=O)OC(C)(C)OC2=O)c(C)c1	9.53 µM (active)	–
CN(C)C(=O)Oc1ccc2c(c1)O/C(=C\c1ccccc1)C2=O	9.53 µM (active)	–
O=[N+]([O-])c1ccc(C2C3C(c4ccccc4)=NC4(CCCCC4)N32)cc1 (stereo not given)	inactive	–
O=[N+]([O-])c1cnc2ccc3ccccc3c2c1	inactive	–
O=C1NC(=O)N(c2ccc(F)cc2)C(=O)/C1=C/c1ccc2c(c1)CCCN2Cc1ccccc1	inactive	–
COC(=O)C1=C(c2ccc(F)cc2F)C[C@@H]2CC[C@H]1N2C(=O)NC1CC1	inactive	–
C[C@]12CC[C@H](O)C[C@H]1CC[C@@H]1C2CC[C@]2(C)[C@@H](C3=CC(=O)OC3)[C@@H](O)C[C@]12O (stereo not given in full)	inactive	–
Cc1ccccc1N1C(=O)NC(=O)/C(=C\c2cc(C)n(C)c2C)C1=O	inactive	–
CCC12CCN(CCc3ccccc3)CC1Oc1c(O)cccc12 (stereo not given)	inactive	–
COC(=O)C1=C(c2cccc(OCc3ccccc3)c2)C[C@@H]2CC[C@H]1N2C(=O)NCc1ccc(Br)cc1	inactive	–
CC(=O)Nc1ccc(C(=O)C(Cc2ccccc2)N(C)C)cc1 (stereo not given)	inactive	–
CCN(CC)C(=O)c1ccc(NC(=O)c2sccc2-c2ccccc2)cc1	inactive	–
CC1=C(C(=O)Nc2ccccc2)S(=O)(=O)CCO1	inactive	–
O=C(OCC(=O)c1cccs1)C1=COCCO1	23.9 µM (active)	–
CC1(C)Cc2c(C#N)c(N3CCNCC3)nc(-c3ccco3)c2CS1	inactive	–
CCOC(=O)c1c(-c2ccccc2)oc2ccc(OC(=O)N(C)C)cc12	–	1.44% [at 2.3 µM] (inactive)
Cc1ccc(-n2c(/C=C/c3cccc(C(F)(F)F)c3)nc3ccccc3c2=O)cc1	inactive	–

Compound	Potency	activity change, negative = inhibition
Cc1ccc(C(C)C)c(OCC(=O)N2CCN(CC(=O)N3CCOCC3)CC2)c1	inactive	–
Cc1cccc(Cn2cccc(C(=O)Nc3ccc4c(c3)OCCO4)c2=O)c1	15.1 µM (active)	–
COc1ccc(C(=O)CC2C(=O)N(C)C(=O)N(C)C2=O)cc1	inactive	–
c1csc(-c2nnc(COc3ccc4c(c3)OCO4)o2)c1	19 µM (active)	–
Cc1ccc(Cn2nnnc2CN2CCC(n3nnc4ccccc43)CC2)cc1	inactive	–
CN1CCN(C(=O)COc2ccc(C(C)(C)C)cc2Br)CC1	inactive	–
C=CCN1C(=O)NC(=O)/C(=C/c2ccc(OCC(=O)Nc3ccc(C)cc3)cc2)C1=O	21.3 µM (active)	–
CC(C)c1ccc(OCC(=O)N2CCCN(C)CC2)cc1	inactive	–
Cc1nc2ccccn2c1P(=S)(N1CCCCC1)N1CCCCC1	inactive	–
Fc1ccc(C2N3CCCN23)cc1 (stereo not given)	inactive	–
Cn1c(O)c(C=Nc2ccc3c(c2)CCC3)c(=O)n(C)c1=O	3.38 µM (active)	–
COC(=O)C1=C(c2c(C)noc2C)C[C@@H]2CC[C@H]1N2C(=O)NCc1ccc2c(c1)OCO2	inactive	–
O=C(O)CCn1cc(C=C2C(=O)NC(=S)NC2=O)c(-c2cccc(Br)c2)n1	21.3 µM (active)	–
COC(=O)C1=C(c2ccc(F)cc2OCc2ccccc2)C[C@@H]2CC[C@H]1N2C(=O)NCc1ccc(Cl)cc1	inactive	–
Cc1nnc(NC(=O)c2cccn(Cc3cccc(F)c3)c2=O)s1	inactive	–
COc1ccc(C(=O)C2CN(C)CC2C(=O)c2ccc(OC)cc2)cc1 (stereo not given)	inactive	–
Cc1cc(C(=O)OCC(=O)Nc2c(F)cccc2F)c(C)n1C1CC1	inactive	–
COC(=O)C1=C(c2ccc(C(C)=O)cc2)C[C@@H]2CC[C@H]1N2C(=O)NCCNC(C)=O	inactive	–
CCCCCn1c(=O)c(C(=O)NCc2ccccn2)c(O)c2ccccc21	inactive	–
COC(=O)C1=C(c2ccccc2OCc2ccccc2)C[C@@H]2CC[C@H]1N2C(=O)NCc1ccc(OC)cc1	inactive	–
COC(=O)C1=C(c2ccc(F)cc2OCc2ccccc2)C[C@@H]2CC[C@H]1N2C(=O)NCc1ccc(OC)c(OC)c1	inactive	–
CC(C)Oc1ccc(NC(=O)c2cc3ccccc3o2)cc1	1.51 µM (active)	–
Cc1ccccc1NC(=O)COC(=O)c1cc(C)n(C2CC2)c1C	inactive	–
CCC(=NCc1ccco1)c1c(O)n(Cc2ccccc2)c(=O)[nH]c1=O	inactive	–
COc1cccc(N2C(=O)NC(=O)/C(=C\c3cn(C)c4ccccc34)C2=O)c1	inactive	–

Compound	Potency	activity change, negative = inhibition
CC(C)c1c(CN(C)C(C)Cc2ccccc2)n(C)n(-c2ccccc2)c1=O (stereo not given)	inactive	–
CC(C)(C)c1ccc(OC(=O)N2CCCCC2)cc1	10.7 µM (active)	–
COC(=O)C1=C(c2cccc(OCc3ccccc3)c2)C[C@@H]2CC[C@H]1N2C(=O)NNCc1ccccc1	inactive	–
O=C1C2(Cl)C3(Cl)C4(Cl)C(Cl)(Cl)C5(Cl)C3(Cl)C1(Cl)C5(Cl)C24Cl (stereo not given)	inactive	–
O=C1NC(=O)N(CCc2ccc(F)cc2)C(=O)/C1=C/C=C/c1ccccc1	inactive	–
Cc1ccc(NC(=O)N(Cc2ccc3c(c2)OCO3)C2CCN(Cc3ccccc3)CC2)cc1F	inactive	–
COC(=O)C1=C(c2ccc(F)cc2OCc2ccccc2)C[C@@H]2CC[C@H]1N2C(=O)NCc1ccc(C(C)(C)C)cc1	inactive	–
CCC1(C)CC(CCNCc2ccc(N(C)C)cc2)(c2ccc(F)cc2)CCO1 (stereo not given)	inactive	–
Cn1c(O)c(C=NCCN2CCNCC2)c(=O)n(C)c1=O	inactive	–
Cc1cc(/C=C2/C(=O)NC(=O)N(Cc3ccco3)C2=O)c(C)n1-c1ccc(C(=O)O)cc1	inactive	–
CN(C)CC1CCCCC1=O (stereo not given)	inactive	–
O=C1NC(=O)N(c2ccccc2)C(=O)/C1=C/c1ccc([N+](=O)[O-])s1	26.9 µM (active)	–
c1ccc2sc(C3CCCNC3)nc2c1 (stereo not given)	inactive	–
Cc1ccc(-c2nc3ccccc3c(=O)n2-c2ccc(Br)cn2)cc1	inactive	–
CCC(=NCCc1ccccc1)c1c(O)n(C2CCCCC2)c(=O)[nH]c1=O	inactive	–
CN1CCC(OC(=O)c2cccc(F)c2)CC1	inactive	–
O=C(O)COc1ccccc1/C=C1\C(=O)NC(=O)N(CCC2=CCCCC2)C1=O	inactive	–
CCc1cccc2c(C#N)cn(CC(=O)N3CCOCC3)c12	inactive	–
Cc1cc(C)cc(NC(=S)NC2CC3CCCC(C2)N3Cc2cccs2)c1 (stereo not given)	inactive	–
CN1CCN(c2cc(N3CCNCC3)ccc2[N+](=O)[O-])CC1	inactive	–
COc1cc(-n2c(=S)[nH]c3ccc(C)cc3c2=O)c(Cl)cc1Cl	inactive	–
CCCCCn1c(=O)c(C(=O)NCc2ccccc2)c(O)c2ccccc21	inactive	–
CC(C)CN1CCN(Cc2ccccc2C(F)(F)F)CC1CCO (stereo not given)	inactive	–
COC(=O)C1=C(c2ccc(Cl)c(C(F)(F)F)c2)C[C@@H]2CC[C@H]1N2C(=O)NC(C)C	inactive	–
COC(=O)C1=C(c2ccc3ccccc3c2)C[C@@H]2CC[C@H]1N2C(=O)NCCO	inactive	–

Compound	Potency	activity change, negative = inhibition
COCCNC(=O)CN1C2CCC1CC(O)(c1cccnc1)C2 (stereo not given)	inactive	–
C=CCN(CC=C)C(=O)Nc1ccc(OCC)cc1	inactive	–
C[C@@]1([C@@H](NP(=O)(c2ccccc2)c2ccccc2)c2ccccc2)C[C@H]1CCO	inactive	–
CCN(CC)P(=O)(Oc1cccc(C)c1)N(CC)CC	inactive	–
COc1cccc(-c2nc3ccc(N4CCN(C)CC4)cc3[nH]2)c1	0.269 µM (active)	–
Cc1cc(C=C2C(=O)NC(=O)NC2=O)c(C)n1-c1ccncc1	inactive	–
Cc1nc2ccc(N3CCN(C)CC3)cc2nc1C	19 µM (active)	–
CC(=O)Cc1ccc(OC(C)C)cc1	inactive	–
N#Cc1ccc(Cn2cc(C(=O)c3ccco3)c3ccccc32)cc1	19 µM (active)	–
c1cc2c(cc1CCNC1CCCCCC1)OCO2	inactive	–
Cn1cc(C(=O)OCC(=O)N2CCCC2)c2ccccc21	inactive	–
CCN1C(=O)C(=Cc2c(C)n(CC(=O)NCC3CCCO3)c3ccccc23)C(=O)N(CC)C1=S (stereo not given)	inactive	–
COc1ccc(NC(=O)Nc2cccc3cccnc23)cc1	1.9 µM (active)	–
Cc1nn(-c2ccccc2)c(C)c1NC(=O)COC(=O)Cc1ccccc1	inactive	–
O=C(Nc1cccc(OC(=O)N2CCCCC2)c1)N1CCOCC1	inactive	–
NC(=O)Cn1cc(C(=O)c2ccccc2F)c2ccccc21	inactive	–
COC(=O)C1=C(c2ccc(F)cc2OCc2ccccc2)C[C@@H]2CC[C@H]1N2C(=O)NCc1ccc2[nH]ccc2c1	inactive	–
O=C(O)c1ccccc1NC(=O)C1C2CCC(O2)C1C(=O)O (stereo not given)	inactive	–
O=c1c2ccccc2nc(/C=C/c2ccco2)n1-c1ccccc1O	inactive	–
CC/C(=N\NC(=O)c1ccccc1O)c1c(O)n(Cc2ccccc2)c(=O)[nH]c1=O	9.53 µM (active)	–
O=C1NC(=O)N(Cc2ccco2)C(=O)/C1=C\c1ccc(-c2ccc(F)cc2)o1	10.7 µM (active)	–
O=C1NC(=O)C(C/C=C/c2ccccc2)C(=O)N1	inactive	–
COC(=O)C1=C(c2ccc(Cl)c(C(F)(F)F)c2)C[C@@H]2CC[C@H]1N2C(=O)NC1CC1	inactive	–
COC(=O)C1=C(c2ccc(-c3ccccc3)c(F)c2)C[C@@H]2CC[C@H]1N2C(=O)NCc1ccc(F)cc1	inactive	–
CCOC(=O)C1=C(C)OC(N)=C(C(=O)OC)C12C(=O)Nc1ccc(Br)cc12 (stereo not given)	inactive	–
